From PubChem BioAssay (NCATS)
Records with an inconclusive call do not appear. Activity calls are given as the source filed them. Calls come from the whole dose curve; as a rule, active = well fitted inhibition curve with a large enough effect; inconclusive = small, poorly fitted or top-dose-only effect, or effect the other way; inactive = flat fitted curve, though single readings scatter.

Molecular target: ATP-dependent 6-phosphofructokinase (Trypanosoma brucei brucei) (UniProt O15648)
Assay: qHTS Assay to Find Inhibitors of T. brucei phosphofructokinase: hit validation (AID 492961);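 note: luminescence reports ADP formed as PFK phosphorylates fructose-6-phosphate with ATP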
Details: T. brucei PFK, ADP-Glo luminescence; series mostly up to 51.4 µM; activity change, negative = inhibition: at the top concentration
How it was run: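 Inhibition of parasite PFK is measured as reduced ADP formation, quantified via luciferase after ATP depletion. Assay used 0.1 mM ATP, 0.5 mM F6P, 1.25 nM enzyme, 45 min incubation.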
% is set by controls: 0 for no effect and ±100 for the full control effect.

ATP-dependent 6-phosphofructokinase (Trypanosoma brucei brucei), sequence (O15648 whole entry, looked up): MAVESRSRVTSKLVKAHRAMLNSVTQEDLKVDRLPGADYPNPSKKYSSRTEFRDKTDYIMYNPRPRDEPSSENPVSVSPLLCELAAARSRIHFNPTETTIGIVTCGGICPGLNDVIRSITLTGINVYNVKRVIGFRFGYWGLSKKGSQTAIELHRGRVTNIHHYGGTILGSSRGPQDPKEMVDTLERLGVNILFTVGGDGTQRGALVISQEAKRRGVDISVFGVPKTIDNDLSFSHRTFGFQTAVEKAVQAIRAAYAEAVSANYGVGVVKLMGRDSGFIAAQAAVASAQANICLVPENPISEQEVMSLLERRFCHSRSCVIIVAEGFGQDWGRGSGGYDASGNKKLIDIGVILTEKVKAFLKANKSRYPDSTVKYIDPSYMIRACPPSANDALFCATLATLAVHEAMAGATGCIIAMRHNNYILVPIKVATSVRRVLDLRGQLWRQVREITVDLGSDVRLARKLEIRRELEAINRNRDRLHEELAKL

SMILES	activity change, negative = inhibition
C#CCN[C@@H]1CCc2ccccc21	-11.7% (inactive)
CNNCc1ccc(C(=O)NC(C)C)cc1	0% (inactive)
CNS(=O)(=O)Cc1ccc2[nH]cc(CCN(C)C)c2c1	11.6% (inactive)
NCCCC(O)(P(=O)(O)O)P(=O)(O)O	-3.25% (inactive)
CC(N)C12CC3CC(CC(C3)C1)C2 (stereo not given)	-9.46% (inactive)
NC(=O)c1cccnc1	-3.92% (inactive)
CCOC(=O)c1ccc(OC(=O)CCCCCN=C(N)N)cc1	6.85% [at 24.3 µM] (inactive)
CN(Cc1cc(Br)cc(Br)c1N)C1CCCCC1	-4.64% (inactive)
CN(CCOc1ccc(CC2SC(=O)NC2=O)cc1)c1ccccn1 (stereo not given)	-0.626% (inactive)
Cc1ccnc2c1NC(=O)c1cccnc1N2C1CC1	-6.12% (inactive)
COc1cc2c(Nc3ccc(Br)cc3F)ncnc2cc1OCC1CCN(C)CC1	1.87% (inactive)
N[C@@H](C(=O)N[C@@H]1C(=O)N2C(C(=O)O)=C(Cl)CS[C@H]12)c1ccccc1	19.3% (inactive)
CCOC(=O)[C@H](CCc1ccccc1)N[C@H]1CS[C@H](c2cccs2)CN(CC(=O)O)C1=O	0.108% (inactive)
O=C(O)CCn1c2c(c3ccccc31)C[C@H](NS(=O)(=O)c1ccc(F)cc1)CC2	11.1% (inactive)
Cc1cccc(N(C)C(=S)Oc2ccc3ccccc3c2)c1	2.69% [at 24.3 µM] (inactive)
CN1CCCC(n2nc(Cc3ccc(Cl)cc3)c3ccccc3c2=O)CC1 (stereo not given)	15.1% (inactive)
CCOc1cc(N)c(Cl)cc1C(=O)NCC1CN(Cc2ccc(F)cc2)CCO1 (stereo not given)	-18.4% (inactive)
C1CCC(C(CC2CCCCN2)C2CCCCC2)CC1 (stereo not given)	11.5% (inactive)
Nc1[nH]c(=O)ncc1F	-1.9% [at 24.3 µM] (inactive)
C[C@@H](NCCCc1cccc(C(F)(F)F)c1)c1cccc2ccccc12	-3.59% (inactive)
CNC1CCCN(c2c(F)cc3c(=O)c(C(=O)O)cn(C4CC4)c3c2OC)C1 (stereo not given)	-2.25% (inactive)
CCCCOc1ccc(CC(=O)NO)cc1	6.95% [at 24.3 µM] (inactive)
CN(C)CCc1c[nH]c2ccc(CS(=O)(=O)N3CCCC3)cc12	-7.42% (inactive)
NC(=O)N1c2ccccc2CC(=O)c2ccccc21	12.9% (inactive)
CCN(C)C(=O)Oc1cccc([C@H](C)N(C)C)c1	0% (inactive)
COc1cc(NS(=O)(=O)c2ccc(N)cc2)nc(OC)n1	-1.29% [at 24.3 µM] (inactive)
CC[C@H](C)C(=O)O[C@H]1C[C@@H](C)C=C2C=C[C@H](C)[C@H](CC[C@@H]3C[C@@H](O)CC(=O)O3)[C@H]21	15.1% (inactive)
CCc1c2c(nc3ccc(OC(=O)N4CCC(N5CCCCC5)CC4)cc13)-c1cc3c(c(=O)n1C2)COC(=O)[C@]3(O)CC	-3.52% (inactive)
CN1CCN(c2c(F)cc3c(=O)c(C(=O)O)cn(CCF)c3c2F)CC1	6.19% (inactive)
CCC(C)(C)c1ccc(CC(C)CN2C[C@@H](C)O[C@@H](C)C2)cc1 (stereo not given in full)	10% (inactive)
